# From the supplement of paper PMC12282887
# ± gives the standard deviation of the averaged measurements.
# Key:
# Assay in all cases: promoter activity interaction Z-score (Lux/OD deviation from empty-vector control); higher = stronger promoter induction by the compound
# [1] = tested on: E. coli BW25113 acrABp lux reporter
# In short: (§1)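 Wild-type E. coli BW25113 and three single-gene deletion strains, each carrying a low-copy luxCDABE promoter reporter, were grown at 37°C in 40 µl LB Lennox per well of a 384-well plate. Every compound was applied at four 1:2 dilutions in biological duplicates, and OD600 and luminescence were read every 30 min for 12 h. Integration covered 0–8 h for wild type and 1–9 h for deletion strains, and wells under 10% of the median growth value were removed. Scores are Z-transformed residuals of growth-normalised luminescence fitted against a control.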
# [2] = tested on: E. coli BW25113 micFp lux reporter
# In short: as §1
# [3] = tested on: E. coli BW25113 ompFp lux reporter
# In short: as §1
# [4] = tested on: E. coli BW25113 robp lux reporter
# In short: as §1
# [5] = tested on: E. coli BW25113 soxSp lux reporter
# In short: as §1
# [6] = tested on: E. coli BW25113 tolCp lux reporter
# In short: as §1
# [7] = 28.4 µg/ml, genetic background: wild type
# [8] = 28.4 µg/ml, genetic background: ΔmarA
# [9] = 28.4 µg/ml, genetic background: Δrob
# [10] = 28.4 µg/ml, genetic background: ΔsoxS
# [11] = 56.8 µg/ml, genetic background: wild type
# [12] = 56.8 µg/ml, genetic background: ΔmarA
# [13] = 56.8 µg/ml, genetic background: Δrob
# [14] = 56.8 µg/ml, genetic background: ΔsoxS
# [15] = 113.7 µg/ml, genetic background: wild type
# [16] = 113.7 µg/ml, genetic background: ΔmarA
# [17] = 113.7 µg/ml, genetic background: Δrob
# [18] = 113.7 µg/ml, genetic background: ΔsoxS
# [19] = 227.3 µg/ml, genetic background: wild type
# [20] = 227.3 µg/ml, genetic background: ΔmarA
# [21] = 227.3 µg/ml, genetic background: Δrob
# [22] = 227.3 µg/ml, genetic background: ΔsoxS
compound,measurement,setting,value
O=c1[nH]c(=O)c2[nH]c(O)nc2[nH]1 [Sodium urate],promoter activity interaction Z-score,[1]; [7],0.0607 ± 0.068
same,promoter activity interaction Z-score,[1]; [8],-0.691 ± 0.25
same,promoter activity interaction Z-score,[1]; [9],0.112 ± 0.14
same,promoter activity interaction Z-score,[1]; [10],-0.119 ± 0.36
same,promoter activity interaction Z-score,[1]; [11],0.0108 ± 0.15
same,promoter activity interaction Z-score,[1]; [12],-1.36 ± 0.16
same,promoter activity interaction Z-score,[1]; [13],0.00464 ± 0.19
same,promoter activity interaction Z-score,[1]; [14],-0.118 ± 0.35
same,promoter activity interaction Z-score,[1]; [15],0.121 ± 0.12
same,promoter activity interaction Z-score,[1]; [16],-1.18 ± 0.34
same,promoter activity interaction Z-score,[1]; [17],-0.0273 ± 0.041
same,promoter activity interaction Z-score,[1]; [18],-0.102 ± 0.19
same,promoter activity interaction Z-score,[1]; [19],0.0857 ± 0.087
same,promoter activity interaction Z-score,[1]; [20],-0.114 ± 0.23
same,promoter activity interaction Z-score,[1]; [21],0.315 ± 0.14
same,promoter activity interaction Z-score,[1]; [22],-0.127 ± 0.56
same,promoter activity interaction Z-score,[2]; [7],0.0581 ± 0.23
same,promoter activity interaction Z-score,[2]; [8],-0.118 ± 0.23
same,promoter activity interaction Z-score,[2]; [9],-0.0289 ± 0.19
same,promoter activity interaction Z-score,[2]; [10],0.0526 ± 0.22
same,promoter activity interaction Z-score,[2]; [11],0.0725 ± 0.02
same,promoter activity interaction Z-score,[2]; [12],-0.0713 ± 0.39
same,promoter activity interaction Z-score,[2]; [13],0.0271 ± 0.23
same,promoter activity interaction Z-score,[2]; [14],0.0688 ± 0.17
same,promoter activity interaction Z-score,[2]; [15],0.114 ± 0.09
same,promoter activity interaction Z-score,[2]; [16],-0.218 ± 0.078
same,promoter activity interaction Z-score,[2]; [17],-0.082 ± 0.13
same,promoter activity interaction Z-score,[2]; [18],0.0891 ± 0.29
same,promoter activity interaction Z-score,[2]; [19],0.0879 ± 0.087
same,promoter activity interaction Z-score,[2]; [20],-0.0859 ± 0.057
same,promoter activity interaction Z-score,[2]; [21],-0.12 ± 0.13
same,promoter activity interaction Z-score,[2]; [22],-0.223 ± 0.39
same,promoter activity interaction Z-score,[3]; [7],-0.0285 ± 0.013
same,promoter activity interaction Z-score,[3]; [8],-0.27 ± 0.27
same,promoter activity interaction Z-score,[3]; [9],-0.245 ± 0.31
same,promoter activity interaction Z-score,[3]; [10],0.0289 ± 0.054
same,promoter activity interaction Z-score,[3]; [11],0.162 ± 0.082
same,promoter activity interaction Z-score,[3]; [12],-0.186 ± 0.1
same,promoter activity interaction Z-score,[3]; [13],-0.168 ± 0.14
same,promoter activity interaction Z-score,[3]; [14],0.253 ± 0.42
same,promoter activity interaction Z-score,[3]; [15],0.31 ± 0.34
same,promoter activity interaction Z-score,[3]; [16],-0.874 ± 0.12
same,promoter activity interaction Z-score,[3]; [17],-0.0944 ± 0.13
same,promoter activity interaction Z-score,[3]; [18],0.241 ± 0.093
same,promoter activity interaction Z-score,[3]; [19],0.726 ± 0.41
same,promoter activity interaction Z-score,[3]; [20],0.504 ± 0.044
same,promoter activity interaction Z-score,[3]; [21],0.739 ± 0.45
same,promoter activity interaction Z-score,[3]; [22],0.654 ± 0.45
same,promoter activity interaction Z-score,[4]; [7],0.189 ± 0.027
same,promoter activity interaction Z-score,[4]; [8],-0.944 ± 0.38
same,promoter activity interaction Z-score,[4]; [9],-0.184 ± 0.64
same,promoter activity interaction Z-score,[4]; [10],0.198 ± 0.34
same,promoter activity interaction Z-score,[4]; [11],0.19 ± 0.1
same,promoter activity interaction Z-score,[4]; [12],-0.157 ± 0.22
same,promoter activity interaction Z-score,[4]; [13],0.189 ± 0.29
same,promoter activity interaction Z-score,[4]; [14],0.0419 ± 0.49
same,promoter activity interaction Z-score,[4]; [15],0.246 ± 0.37
same,promoter activity interaction Z-score,[4]; [16],-1.37 ± 0.15
same,promoter activity interaction Z-score,[4]; [17],-0.253 ± 0.052
same,promoter activity interaction Z-score,[4]; [18],-0.163 ± 0.39
same,promoter activity interaction Z-score,[4]; [19],0.613 ± 0.94
same,promoter activity interaction Z-score,[4]; [20],0.235 ± 0.099
same,promoter activity interaction Z-score,[4]; [21],0.286 ± 0.0035
same,promoter activity interaction Z-score,[4]; [22],1.01 ± 0.33
same,promoter activity interaction Z-score,[5]; [7],0.0961 ± 0.26
same,promoter activity interaction Z-score,[5]; [8],-0.0522 ± 0.15
same,promoter activity interaction Z-score,[5]; [9],0.0395 ± 0.24
same,promoter activity interaction Z-score,[5]; [10],-0.0315 ± 0.002
same,promoter activity interaction Z-score,[5]; [11],-0.0307 ± 0.019
same,promoter activity interaction Z-score,[5]; [12],-0.0796 ± 0.096
same,promoter activity interaction Z-score,[5]; [13],0.0954 ± 0.4
same,promoter activity interaction Z-score,[5]; [14],-0.135 ± 0.051
same,promoter activity interaction Z-score,[5]; [15],0.0999 ± 0.14
same,promoter activity interaction Z-score,[5]; [16],-0.0884 ± 0.18
same,promoter activity interaction Z-score,[5]; [17],-0.00479 ± 0.23
same,promoter activity interaction Z-score,[5]; [18],0.0412 ± 0.16
same,promoter activity interaction Z-score,[5]; [19],-0.0463 ± 0.28
same,promoter activity interaction Z-score,[5]; [20],-0.0252 ± 0.33
same,promoter activity interaction Z-score,[5]; [21],0.122 ± 0.45
same,promoter activity interaction Z-score,[5]; [22],-0.094 ± 0.097
same,promoter activity interaction Z-score,[6]; [7],0.639 ± 0.76
same,promoter activity interaction Z-score,[6]; [8],0.214 ± 0.76
same,promoter activity interaction Z-score,[6]; [9],-0.337 ± 0.13
same,promoter activity interaction Z-score,[6]; [10],0.0334 ± 0.15
same,promoter activity interaction Z-score,[6]; [11],-0.365 ± 0.23
same,promoter activity interaction Z-score,[6]; [12],-0.26 ± 0.17
same,promoter activity interaction Z-score,[6]; [13],0.0782 ± 0.61
same,promoter activity interaction Z-score,[6]; [14],-0.0978 ± 0.24
same,promoter activity interaction Z-score,[6]; [15],-0.0784 ± 0.044
same,promoter activity interaction Z-score,[6]; [16],-0.877 ± 0.12
same,promoter activity interaction Z-score,[6]; [17],-0.397 ± 1.1
same,promoter activity interaction Z-score,[6]; [18],0.132 ± 0.047
same,promoter activity interaction Z-score,[6]; [19],-0.0307 ± 0.037
same,promoter activity interaction Z-score,[6]; [20],-0.7 ± 0.17
same,promoter activity interaction Z-score,[6]; [21],1.21 ± 1.3
same,promoter activity interaction Z-score,[6]; [22],-0.0415 ± 0.19
